Sm TGR block: qHTS Assay for the Inhibitors of Schistosoma Mansoni Peroxiredoxins. Schistosoma mansoni thioredoxin glutathione reductase (TGR), Q962Y6. purified TGR, DTNB reduction, TNB absorbance 405 nm. Potency, µM (top dose mostly 114 µM), for the others: top-dose activity change, negative = inhibition, actives largely listed as inhibitors. actives 3% (n = 360,000). AID 485364, 2010; also: nearly all actives have a fitted effect of over 60% in size
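Kinetic colorimetric format: TGR-catalysed, NADPH-driven DTNB reduction monitored via TNB absorbance. Enzyme dispensed at 20 nM; compound exposure 15 min at room temperature before reaction start.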
AmpC inh no detg: qHTS Inhibitors of AmpC Beta-Lactamase (assay without detergent). Potency, µM (top dose mostly 57.1 µM), for inactives: at the top dose activity change, negative = inhibition, actives largely listed as inhibitors. actives 0.52% (n = 330,000). AmpC nitrocefin hydrolysis, absorbance 480 nm, 0.0001% Triton. P00811;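 also: plate controls were no compound for no effect and no enzyme for full effect; nearly all actives have a fitted effect of over 20% in size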
Target sequence (P00811 whole entry, looked up): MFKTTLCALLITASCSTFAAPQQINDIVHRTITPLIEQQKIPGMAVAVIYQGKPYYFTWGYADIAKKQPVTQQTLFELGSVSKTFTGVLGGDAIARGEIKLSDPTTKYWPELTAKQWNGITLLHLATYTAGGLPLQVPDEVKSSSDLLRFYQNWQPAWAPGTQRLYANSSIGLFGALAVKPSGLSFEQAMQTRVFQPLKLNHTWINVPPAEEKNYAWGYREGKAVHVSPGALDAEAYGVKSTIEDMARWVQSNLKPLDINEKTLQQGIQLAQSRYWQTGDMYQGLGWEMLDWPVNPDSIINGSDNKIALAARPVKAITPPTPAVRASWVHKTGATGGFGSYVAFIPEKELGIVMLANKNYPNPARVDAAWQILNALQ
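20 mM phosphate pH 7.0 + 0.01% (detergent screen) or 0.0001% Triton X-100; 5.3 nM AmpC reagent; cpd preinc 15 min RT; nitrocefin (800 uM stock) to start; A480 q20 s × 4 min; Activity was normalised to no-enzyme and no-compound control wells.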
AmpC inh detg: qHTS Inhibitors of AmpC Beta-Lactamase (assay with detergent) | AID 485294, 2010 | actives 0.041% (n = 370,000) | P00811 | Potency, µM (doses to about 114 µM), for the others: at the highest dose activity change, negative = inhibition, actives largely listed as inhibitors | AmpC hydrolysis of nitrocefin, absorbance 480 nm, 0.01% Triton;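 also: 0% = no-compound wells and -100% = no-enzyme wells; nearly all actives have a fitted effect of over 25% in size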
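AmpC (5.3 nM in the dispensed reagent) in 20 mM phosphate pH 7.0 with 0.01% (detergent screen) or 0.0001% Triton X-100 was preincubated with compounds for 15 min at room temperature. Nitrocefin was then added from an 800 uM solution, and hydrolysis was followed at 480 nm.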
Giardia FBPA inh: qHTS Assay for Inhibitors of Fructose-1,6-bisphosphate Aldolase from Giardia Lamblia | A8B2U2 | purified Giardia FBPA | Potency, µM (series often up to 59.6 µM), without a hit: at the top dose activity, negative = inhibition, usual class: inhibitors | actives 0.71% (n = 290,000) | AID 2451, 2010; also: nearly all actives have a fitted effect of over 55% in size
Target sequence (A8B2U2 whole entry, looked up): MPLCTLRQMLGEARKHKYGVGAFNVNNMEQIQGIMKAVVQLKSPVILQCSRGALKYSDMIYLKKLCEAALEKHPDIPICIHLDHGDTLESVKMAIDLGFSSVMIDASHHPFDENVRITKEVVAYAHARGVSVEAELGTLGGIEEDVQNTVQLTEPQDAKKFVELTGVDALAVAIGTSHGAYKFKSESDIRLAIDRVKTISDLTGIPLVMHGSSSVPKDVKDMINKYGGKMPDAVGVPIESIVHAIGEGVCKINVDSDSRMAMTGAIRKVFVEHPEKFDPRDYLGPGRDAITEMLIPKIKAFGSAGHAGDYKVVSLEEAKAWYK
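40 nM FBPA preincubated 10 min at RT with compound (up to 57.5 uM final), then substrate plus GAPDH/TPI/NAD/arsenate coupling and diaphorase/resazurin added. Fluorescence read after 20 min at RT, 525/598 nm.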
* marks the source's active call; other numbers are inactive results; ? = inconclusive; / = not tested or not shown; ! = a repeat was not active; [ ] = dose if it differs, or a comment. Most compounds without a hit are left out; they make up all but 3.6% or so of the library. Calls follow the shape of the dose curve; as a rule, active = well fitted curve in the direction sought with a large enough effect; inconclusive = small, poorly fitted or top-dose-only effect, or another doubt; inactive = no such curve, though single readings can be large; an effect the other way counts as inactive or inconclusive. Unless noted, % is scaled to controls: 0 for no effect and ±100 for the full control effect; potency is read from the fitted curve at half-maximal effect.

SMILES | Sm TGR block | AmpC inh no detg | AmpC inh detg | Giardia FBPA inh
Cc1cccc(N=C2NC(=O)/C(=C/C=C/c3ccco3)S2)c1 | 40µM* | 28µM* | -14% | -12%
COCCNC(=O)c1sc2nc3n(c(=O)c2c1C)CCC3 | 6% | / | 18% | /
CC(C)C(=O)N1CCN(c2ccccc2NC(=S)NC(=O)/C=C/c2ccco2)CC1 | / | -42% | / | /
COc1ccc(Nc2ncnc3c2cnn3-c2ccc(C)cc2C)cc1 | 8% | / | 8% | /
Cc1cccc(N2CCN(C(=O)c3cccn3-c3nnc(N4CCCCC4)s3)CC2)c1C | -1% | / | 2% | /
CCN(CC)S(=O)(=O)c1cccc(NC(=O)COC(=O)/C=C/c2ccco2)c1 | 22µM* | -26% | -10% | -2%
O=C1C(Cl)=CC(=Nc2ccc(O)cc2)C=C1Cl | 0.89µM* | 28µM* | ? | ?
O=C(Cn1ccc(C(F)(F)F)n1)Nc1ccc(S(=O)(=O)NCc2ccco2)cc1 | 45µM* | -31% | -13% | -3%
CCCN1CCN(CCCNC(=O)c2ccc(CS(=O)c3ccccc3C)o2)CC1 (stereo not given) | 1% | -10% | 2% | /
Cn1nnnc1SCC(=O)N1c2ccccc2Sc2ccc(Cl)cc21 | 6% | 1.3µM* | 1% | -4%
O=C(Nc1ccccc1F)c1cc(S(=O)(=O)N2CCOCC2)cs1 | -11% | -1% | -12% | 1%
Cc1ccc(NC2CCCN(C(=O)CSc3ccccn3)C2)cc1C (stereo not given) | -8% | 33% | -17% | /
O=C(NC(=S)Nc1cccc2ncccc12)c1cccs1 | 4µM* | -12% | -1% | ?
Cc1c(O)ccc(C(=O)CN2CCN(c3ccccc3F)CC2)c1O | -29% | -42% | ? | -4%
Cc1ccc(C)n1-c1ccc(C(=O)N2CCOCC2)cc1 | 8.9µM* | 79% | -1% | -11%
Cc1ccc(CNC(=O)CCC2CCCN(C(=O)CCC(F)(F)F)C2)o1 (stereo not given) | 13µM* | 28% | 6% | 0%
COCC(=O)Nc1cccc(Br)c1 | -6% | -26% | -12% | 4%
O=C(Nc1ccc(F)cc1)c1cc(S(=O)(=O)N2CCCCC2)cs1 | -24% | 22µM* | 4% | 1%
CCOC(=O)C1(CCOc2ccccc2)CCN(Cc2ccncc2)CC1 | 28µM* | -13% | 1% | -1%
C=CCOc1ccc(CC2C(=O)N(C)C(=O)N(C)C2=O)cc1 | 25µM* | 10% | -2% | -1%
COc1ccc(CNC(=O)C(Cc2ccccc2)NS(=O)(=O)c2ccc3c(c2)CCN3C(C)=O)cc1 (stereo not given) | -8% | / | 0% | /
CCOC(=O)c1ccccc1NC(=O)N1CCn2c(C)ccc2C1CC (stereo not given) | 7.1µM* | 34% | -2% | ?
Cc1ccc(C)c(S(=O)(=O)c2nnn3c2nc(NCc2ccc4c(c2)OCO4)c2sccc23)c1 | 5% | / | 19% | /
Cc1cc(C)nc(NC(=NCc2ccc3c(c2)OCO3)NC(=O)Nc2ccccc2)n1 | 1.4µM* | / | -5% | -8%
Cc1cc(=O)[nH]c(N/N=C/C2=C(N3CCOCC3)C(=C\c3ccc(Cl)cc3)/CC2)n1 | 25µM* | -38% | -4% | -19%
SMILES | Sm TGR block | AmpC inh no detg | AmpC inh detg | Giardia FBPA inh
Oc1ccccc1C1CC(c2cccs2)=NC(c2ccc(Cl)cc2)N1 (stereo not given) | ? | -49% | 8% | -12%
CCOc1ccccc1C(=O)NC1(C(F)(F)F)C(=O)Nc2c1c(=O)[nH]c(=O)n2-c1ccccc1 (stereo not given) | 8% | / | -4% | /
Fc1cccc(NC(=S)Nc2cccnc2)c1 | 18µM* | -10%[2.29 µM] | 2% | -15%
Cc1cccc(CS(=O)(=O)Cc2ccc(C(=O)NCCN3CCCCC3C)o2)c1 (stereo not given) | 35µM* | 4% | ? | 7%
O=C(O)c1ccccc1-c1c2cc(Br)c(=O)cc-2oc2[c]([Hg])c(O)c(Br)cc12 | / | / | / | 22µM*
CNC(=O)C(=O)NCCCN1CCOCC1 | -8% | -12% | ? | 4%
CC1CC=CC2C1C(=O)N(Cc1ccccc1)C2c1ccc(F)c(Br)c1 (stereo not given) | / | / | / | -3%
COc1cc2c(cc1OC)C(C1C(=O)CCCC1=O)N(C(=O)CCl)CC2 (stereo not given) | -32% | -1% | -6% | -5%
C=CCn1c(CCC(=O)O)ccc1-c1ccc(OC)cc1 | 45µM* | -25% | -3% | 11%
O=C(Nc1ccccc1C(=O)NCCCN1CCOCC1)c1ccc(Cl)cc1 | 5% | 38% | -1% | 4%
CC(C)(C)OC(=O)C[C@H]1C/C=C\C[C@@H](CC(=O)NCCO)C(=O)NCCOC1=O | / | -12% | / | /
O=C(CNC(=O)c1ccccc1)NCCc1ccc(O)c(O)c1 | 3.2µM* | -27% | 11% | -8%
CNC(=O)COC(=O)c1ccccc1C(=O)c1ccc(Cl)c([N+](=O)[O-])c1 | 35µM* | 150% | ? | -12%
Cc1nc2ccccn2c1C(=O)N/N=C/c1ccc([N+](=O)[O-])o1 | 14µM* | -24% | -8% | ?
O=C(NCCc1ccccc1)c1ccc(CS(=O)Cc2ccc(Cl)cc2)o1 (stereo not given) | 35µM*! | 52% | 2% | 5%
CCCCCCCC1=Cc2ccc(F)cc2C(C(C(C)=O)C(=O)OC)N1C(=O)OC (stereo not given) | / | / | / | 1%
CC1(C)Cc2c(c(N3CCOCC3)nc3sc4c(NCc5ccco5)nnnc4c23)CS1 | 40µM* | -36% | -11% | -10%
COC(=O)CSc1[nH]c2ccccc2c1[N+](=O)[O-] | 50µM* | -3% | -1% | 5%
N/C(=N\S(=O)(=O)c1cccs1)c1ccccc1Cl | 0% | -7% | -1% | /
CC(C)(C)CC(=O)Nc1ccc(S(=O)(=O)NC2=NCCCCC2)cc1 | / | -14% | / | /
CCN(CC)c1ccc(CC2C(=O)N(C)C(=O)N(C)C2=O)cc1 | 14µM* | -11% | -8% | -22%
Cc1ccc(NC(=O)CSc2ccc(-c3ccco3)nn2)c(C)c1 | 28µM* | -33% | -9% | 1%
CCOC(=O)C1=CN(Cc2cccc(F)c2)S(=O)(=O)N(C)C1c1ccc2ccccc2c1 (stereo not given) | / | -17% | / | /
COC(=O)c1sccc1S(=O)(=O)N(CC(=O)NCc1ccccc1)c1ccc(C)c(C)c1 | 1% | / | 1% | /
O=C(C1=C(c2ccccc2)C(=O)c2ccccc2C1=O)c1ccccc1 | 11% | -6% | ? | ?
O=C(CCN1C(=O)C2CC=C(Cl)CC2C1=O)NCc1ccco1 (stereo not given) | ? | -8% | -12% | -7%
Cc1cccc(/C=C(\C#N)C(=O)Nc2ccccn2)c1 | 8% | -15% | 0% | ?

Screens: PubChem, National Center for Advancing Translational Sciences (NCATS)
